From PubChem BioAssay (NCI) come the findings set out here.

The panel holds about 83,000 compounds, 20% with a hit somewhere; the sample as a whole holds those more often.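 Treatment: one concentration, 48 hours, 96-well format. Scoring: percent growth, with anything below 10 considered active.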 Unmarked numbers belong to inactive results. Active and inactive are the calls of the source.

One assay has as its system NCI/ADR-RES ovarian. The assay is described as follows: NCI-60 one-dose screen, 48 h (100 = growth as untreated, 0 = no growth, -100 = all killed). The settings on record: 10 µM unless noted.
In the case of `COc1ccc(-c2c(-c3ccc(OC)c(O)c3)cnc3ncnn23)cc1`, the growth was 102%.
On to `O=C(Nc1ccc(F)cc1F)c1cc(Br)ccc1O`, for which the growth was 1.62% (active).
On to `COc1ccc(-c2cc(=O)c3c(OC)c4ccoc4c(/C=C/C=O)c3o2)cc1`, for which the growth was 33.5%.
On the same count and under the same terms, to `Cc1nc(Nc2cn[nH]c2C(=O)Nc2ccc(CN3CCN(C)CC3)cc2)c2ccsc2n1` belongs 110%; to `O=[N+]([O-])c1cc2c(ccc3occc32)o1`, 29.2%; to `CN1CCN(c2nc(Nc3ccc(O)cc3)nc3ccccc23)CC1`, 51.1%.
Still for that read-out and setting: the result for `Nc1ncnc(N)c1NC(=O)c1ccc(OCc2ccccc2)cc1` reads 113%.
With `CSc1nc2c(c(=O)[nH]1)N=C1c3ccccc3C(=O)C1C(c1ccc(F)cc1)N2` (stereo unspecified), the growth is 57.5%.
The same measure, in the same setting: to `COc1ccc(-c2nc(-c3ccccn3)c(-c3ccccn3)n2CC(C)C)cc1OC1CCCC1` belongs 10.9%; to `O=C1NC(=S)NC(=O)C1=Cc1cn(Cc2cn(Cc3cccc4ccccc34)nn2)c2ccccc12`, 96.5%; to `O=C(Nc1ccc(Br)cc1F)c1cc(Cl)ccc1O`, 5.2% (active).
Same read-out and setting: the result for `CN1C(=O)N(C)C2Nn3c(s/c(=C4\C(=O)N(CCc5ccccc5)c5ccccc54)c3=O)=NC21` (stereo unspecified) reads 43.8%; that for `CC(=O)c1ccc(Cc2ccc(C(C)=O)s2)s1`, 106%; that for `O=c1oc2ccc(F)cc2c(=O)n1-c1ccc(F)cc1F`, 18.9%.
Take `O=C(Nc1ccc(-c2nc3cc4ccccc4cc3[nH]2)cc1)c1cccc(Br)c1`: the growth is 39.2%.
On the same count and under the same terms, to `CCOc1c(Br)cc(C2C(C(=O)OC)=CN(C)C=C2C(=O)OC)cc1OC` belongs 71%; to `COc1ccc(Cn2c(Br)c3c(c2-c2cc(OC)c(OC)c(OC)c2)CCc2sc(NC(=O)c4ccc(OC)cc4)nc2-3)cc1`, 89.2%.
In the case of `O=C1c2cc(Br)ccc2Oc2cc([N+](=O)[O-])ccc2N1c1ccc(I)cc1F`, the growth is 99.6%.
`COc1ccc(Nc2nc(N/N=C/c3ccc(O)cc3)nc(Nc3ccc([N+](=O)[O-])cc3)n2)cc1`: the growth is 109%.
Regarding `Nc1ccn(C2O[C@H](CO)[C@@H](O)[C@H]2O)c(=O)n1` (stereo partly specified), the growth was 70.1%.
For `CCN1C(=O)N(CC)C2C1NN=c1s/c(=C3\C(=O)N(C(C)C)c4ccccc43)c(=O)n12` (stereo unspecified), the growth was 7.06% (active).
Same read-out and setting: to `CC1(C)CC2(C)OC2C2(C1)N=NC(=Nc1ccccc1)O2` (stereo unspecified) belongs 92.7%.
`COc1cc(C(C)n2cc(-c3ccccc3)nn2)ccc1OC1CCCC1` (stereo unspecified): the growth is 45%.
For `COC(=O)C1=C(C)NC(C)=C(C(=O)OC)C(N2C(=O)CCC2=O)C1` (stereo unspecified), the growth was 95.9%.
On to `O=c1oc2ccc(Cl)cc2c(=O)n1-c1ccc(Cl)cc1F`, for which the growth is 6.2% (active).
Turning to `COc1ccc2sc(N(Cc3cccnc3)C(=O)c3ccc(C#N)cc3)nc2c1`, the growth is 85.4%.
The same measure, in the same setting: the result for `O=C(O)CCCN1C(=O)C2C3CCC(C3)C2C1=O` (stereo unspecified) reads 108%.
Same read-out and setting: to `CN1C(=O)N(C)C2(c3ccccc3)OC(=S)NC12c1ccccc1` (stereo unspecified) belongs 108%; to `Nc1nonc1-n1nncc1-c1cccnc1`, 105%; to `COc1cc(C(C)n2cc(-c3ccccc3)nn2)ccc1OC1CCCCC1` (stereo unspecified), 49.3%.
Same read-out and setting: to `Nc1ccc(-c2nn3c(CCC(=O)c4nc5ncccc5[nH]4)nnc3s2)c(O)c1` belongs 93.8%; to `O=NN(C(=O)NC1CCC(C(=O)O)CC1)C1CCC(C(=O)O)CC1` (stereo unspecified), 108%; to `COc1ccc(OC)c(/C=C/C(=O)c2c(C)nc3ccccc3c2/C=C/c2ccccc2)c1`, 58.9%.
As for `Cc1nc(Nc2ccccn2)sc1C(=O)/C=C/c1ccc(Cl)cc1`, the growth is 3.2% (active).
For the compound `O=C(Nc1ccc(-c2nc3ccc(NC(=O)c4ccc(Cl)cc4)cc3[nH]2)cc1)c1ccc(Cl)cc1`, the growth was 40.2%.
Turning to `O=C(COc1cc(O)c2c(=O)cc(-c3ccccc3)oc2c1)Nc1ccccc1C(F)(F)F`, the growth is 51.2%.
On the same count and under the same terms, to `COc1ccc(CCN2C(=O)CCSC2=S)cc1OC` belongs 103%; to `COc1ccc(Cn2c(Br)c3c(c2Br)-c2nc(N)sc2CC3)cc1`, 18.5%.

For the next assay, the system named is T-47D breast. The assay is described as above. The settings on record: 10 µM unless noted.
As to `COc1ccc(-c2c(-c3ccc(OC)c(O)c3)cnc3ncnn23)cc1`, the growth is 103%.
The same measure, in the same setting: the result for `O=C(Nc1ccc(F)cc1F)c1cc(Br)ccc1O` reads -20.1% (active); that for `COc1ccc(-c2cc(=O)c3c(OC)c4ccoc4c(/C=C/C=O)c3o2)cc1`, 1.64% (active); that for `Cc1nc(Nc2cn[nH]c2C(=O)Nc2ccc(CN3CCN(C)CC3)cc2)c2ccsc2n1`, 91.7%.
The same measure, in the same setting: the result for `O=[N+]([O-])c1cc2c(ccc3occc32)o1` reads 95.1%; that for `CN1CCN(c2nc(Nc3ccc(O)cc3)nc3ccccc23)CC1`, 82.2%; that for `Nc1ncnc(N)c1NC(=O)c1ccc(OCc2ccccc2)cc1`, 96%.
As to `CSc1nc2c(c(=O)[nH]1)N=C1c3ccccc3C(=O)C1C(c1ccc(F)cc1)N2` (stereo unspecified), the growth was 72.9%.
Take `COc1ccc(-c2nc(-c3ccccn3)c(-c3ccccn3)n2CC(C)C)cc1OC1CCCC1`: the growth is 21.5%.
For the compound `O=C1NC(=S)NC(=O)C1=Cc1cn(Cc2cn(Cc3cccc4ccccc34)nn2)c2ccccc12`, the growth was 105%.
As to `O=C(Nc1ccc(Br)cc1F)c1cc(Cl)ccc1O`, the growth is -12.9% (active).
Turning to `CN1C(=O)N(C)C2Nn3c(s/c(=C4\C(=O)N(CCc5ccccc5)c5ccccc54)c3=O)=NC21` (stereo unspecified), the growth is 67.6%.
Still for that read-out and setting: to `CC(=O)c1ccc(Cc2ccc(C(C)=O)s2)s1` belongs 96.7%.
In the case of `O=c1oc2ccc(F)cc2c(=O)n1-c1ccc(F)cc1F`, the growth was -11.9% (active).
`O=C(Nc1ccc(-c2nc3cc4ccccc4cc3[nH]2)cc1)c1cccc(Br)c1`: the growth is 54%.
For the compound `CCOc1c(Br)cc(C2C(C(=O)OC)=CN(C)C=C2C(=O)OC)cc1OC`, the growth was 57.2%.
Take `COc1ccc(Cn2c(Br)c3c(c2-c2cc(OC)c(OC)c(OC)c2)CCc2sc(NC(=O)c4ccc(OC)cc4)nc2-3)cc1`: the growth is 77.3%.
As to `O=C1c2cc(Br)ccc2Oc2cc([N+](=O)[O-])ccc2N1c1ccc(I)cc1F`, the growth is 100%.
On the same count and under the same terms, to `COc1ccc(Nc2nc(N/N=C/c3ccc(O)cc3)nc(Nc3ccc([N+](=O)[O-])cc3)n2)cc1` belongs 109%; to `Nc1ccn(C2O[C@H](CO)[C@@H](O)[C@H]2O)c(=O)n1` (stereo partly specified), 99.2%; to `CCN1C(=O)N(CC)C2C1NN=c1s/c(=C3\C(=O)N(C(C)C)c4ccccc43)c(=O)n12` (stereo unspecified), 68.1%.
Still for that read-out and setting: the result for `CC1(C)CC2(C)OC2C2(C1)N=NC(=Nc1ccccc1)O2` (stereo unspecified) reads 63.9%; that for `COc1cc(C(C)n2cc(-c3ccccc3)nn2)ccc1OC1CCCC1` (stereo unspecified), 51.5%.
As for `COC(=O)C1=C(C)NC(C)=C(C(=O)OC)C(N2C(=O)CCC2=O)C1` (stereo unspecified), the growth is 93.9%.
The same measure, in the same setting: to `O=c1oc2ccc(Cl)cc2c(=O)n1-c1ccc(Cl)cc1F` belongs -12% (active); to `COc1ccc2sc(N(Cc3cccnc3)C(=O)c3ccc(C#N)cc3)nc2c1`, 78.3%.
Regarding `O=C(O)CCCN1C(=O)C2C3CCC(C3)C2C1=O` (stereo unspecified), the growth is 101%.
As to `CN1C(=O)N(C)C2(c3ccccc3)OC(=S)NC12c1ccccc1` (stereo unspecified), the growth is 95.4%.
As for `Nc1nonc1-n1nncc1-c1cccnc1`, the growth is 93.9%.
The same measure, in the same setting: to `COc1cc(C(C)n2cc(-c3ccccc3)nn2)ccc1OC1CCCCC1` (stereo unspecified) belongs 58.8%.
Consider `Nc1ccc(-c2nn3c(CCC(=O)c4nc5ncccc5[nH]4)nnc3s2)c(O)c1`, for which the growth is 87.1%.
Turning to `O=NN(C(=O)NC1CCC(C(=O)O)CC1)C1CCC(C(=O)O)CC1` (stereo unspecified), the growth was 103%.
With `COc1ccc(OC)c(/C=C/C(=O)c2c(C)nc3ccccc3c2/C=C/c2ccccc2)c1`, the growth is 30.6%.
In the case of `Cc1nc(Nc2ccccn2)sc1C(=O)/C=C/c1ccc(Cl)cc1`, the growth is 58.1%.
The same measure, in the same setting: to `O=C(Nc1ccc(-c2nc3ccc(NC(=O)c4ccc(Cl)cc4)cc3[nH]2)cc1)c1ccc(Cl)cc1` belongs -1.92% (active); to `O=C(COc1cc(O)c2c(=O)cc(-c3ccccc3)oc2c1)Nc1ccccc1C(F)(F)F`, 14.3%.
As to `COc1ccc(CCN2C(=O)CCSC2=S)cc1OC`, the growth is 43.4%.
For the compound `COc1ccc(Cn2c(Br)c3c(c2Br)-c2nc(N)sc2CC3)cc1`, the growth was 50.4%.
